Reference: PubChem BioAssay (NCATS)
Records with an inconclusive call do not appear. Entries that show only a call come without a potency. The source made the active and inactive calls. The call rests on the fitted dose curve; in most records, active means well fitted curve in the direction sought with a large enough effect; inconclusive means small, poorly fitted or top-dose-only effect, or another doubt; inactive means no such curve, though single readings can be large; an effect the other way counts as inactive or inconclusive.

How the values were obtained:
[1] = target: Aldehyde dehydrogenase, mitochondrial (Homo sapiens) (UniProt P05091); assay: qHTS for Inhibitors of the Aldehyde Dehydrogenase Family (ALDH2) Primary screen (AID 2061308); further: nearly all actives have a fitted effect of over 55% in size
[2] = target: Retinaldehyde dehydrogenase 3 (Homo sapiens) (UniProt P47895); assay: qHTS for Inhibitors of the Aldehyde Dehydrogenase Family (ALDH1A3) Primary screen (AID 2061315)

Compound | Potency [1] | Potency [2]
COc1cc(NC(=O)c2cnn3c(C)cc(C)nc23)cc(OC)c1OC | inactive | inactive
CCCn1c(C)nc2c(NC3CCN(Cc4ccccc4)C3)nc(C)nc21 (stereo not given) | inactive | inactive
COc1cccc(-c2ccc3ncnc(NCc4ccc5c(c4)OCO5)c3c2)c1 | inactive | inactive
C=C1C(=O)OC2CC(C)C(CCC(C)O)=CCC12 (stereo not given) | inactive | inactive
Fc1ccc(Nc2nc(-c3ccncc3F)nc3ccccc23)cc1F | inactive | inactive
CCCCC1CCC(C(=O)Nc2ccc(S(=O)(=O)Nc3cc(C)on3)cc2)CC1 (stereo not given) | inactive | inactive
Cn1ncc(Cl)c1-c1cc(C(=O)N[C@H](CN)Cc2ccc(F)c(F)c2)oc1Cl | inactive | inactive
COc1cc2ncnc(N(C)Cc3cccs3)c2cc1-c1ccc2c(c1)OCO2 | inactive | inactive
Clc1cccc(-c2ccc3ncnc(NCc4cccnc4)c3c2)c1 | inactive | inactive
CC(Oc1ccc2[nH]nc(/C=C/c3cnn(CCO)c3)c2c1)c1c(Cl)cncc1Cl (stereo not given) | inactive | inactive
CC(C)c1cc2c(s1)c1cnn(Cc3ccccc3F)c(=O)c1n2C | inactive | inactive
C=C1CCC2C(C)(C(=O)OC)CCCC2(C)C1CCC1=CCOC1=O (stereo not given) | inactive | inactive
Cc1ccc([S+](=O)([O-])n2cc(Cc3ccc(-c4ccccc4)cc3)c3ccccc32)cc1 | inactive | inactive
Cc1cc(NS(=O)(=O)c2ccc(NC(=O)Cc3ccccc3)cc2)no1 | inactive | inactive
COc1ccccc1NC(=O)C1=C(C)NC(Nc2nc3ccccc3o2)=NC1c1ccccc1Br (stereo not given) | inactive | inactive
